Measured values from the supplement of paper PMC9399229.
“And” between values parts separate entries of the source, which are not always exact repeats. Equal values may be shown once. Where a name gives a salt, the structure may show the parent alone. ± gives the standard deviation of the averaged measurements. Whole data set: some 1,900 compounds, median “relative cell viability (CellTiter-Glo), compound alone” near 1, cut for the lowest 2% near 0.16. This excerpt belongs to a sample that is enriched for the lowest values.

system: Hep3B; assay: relative cell viability (CellTiter-Glo), compound alone (fraction); higher = more viable cells (less growth inhibition); conditions: cabozantinib 0 µM; 4 days

Compared with `O=C(Nc1c[nH]nc1-c1nc2ccc(CN3CCOCC3)cc2[nH]1)NC1CC1`, `N#Cc1cc(CN2CCC(Nc3ncnc4sc(Cl)cc34)CC2)ccc1F` is higher in relative cell viability: 0.3 ± 0.036 for the first, 1.42 ± 0.079 for the second.

First: O=[N+]([O-])c1ccc2c(c1)S(=O)(=O)C=C2 [Stattic]
Second: Cc1ccc(S(=O)(=O)c2ccc([N+](=O)[O-])o2)cc1
The relative cell viability of the first is higher: 1.03 ± 0.043 for the first, 0.2656 ± 0.0026 for the second.

Going from `C[C@]12CC[C@@H]3c4ccc(OC(=O)c5ccccc5)cc4CC[C@H]3[C@@H]1CC[C@@H]2O` [Estradiol Benzoate] to `O=C(COc1ccc(C(=O)c2ccccc2)cc1)NC1CCN(Cc2ccccc2)CC1` [AdipoRon], the relative cell viability falls from 1.19 ± 0.14 to 0.881 ± 0.096.

First: CCN(CC)Cc1ccc2cc(COC(=O)Nc3ccc(C(=O)NO)cc3)ccc2c1 [Givinostat (ITF2357)]
Second: CCCCN(Cc1ccc(C(=O)NO)cc1)C(=O)Nc1ccccc1 [Nexturastat A]
The relative cell viability of the first is lower: 0.156 ± 0.0025 for the first, 1.06 ± 0.17 for the second.

First: COc1ccc(Cn2ccc3ccc(C(=O)NO)cc32)cc1
Second: O=C(NCc1ccc(Oc2ccccc2)cc1)c1nc(-c2cc(Br)c(O)c(Br)c2)no1
The relative cell viability of the first is lower: 0.909 ± 0.14 for the first, 1.13 ± 0.022 for the second.

First: CCN(CC)CCNC(=O)c1ccc(N)cc1 [Procainamide HCl]
Second: CCCCc1nc2cc(/C=C/C(=O)NO)ccc2n1CCN(CC)CC [Pracinostat (SB939)]
The relative cell viability of the first is higher: 0.954 ± 0.032 for the first, 0.155 ± 0.046 for the second.

Going from `OCc1ccc(O[C@@H]2O[C@H](CO)[C@@H](O)[C@H](O)[C@H]2O)cc1` [Gastrodin] to `O=c1[nH]c(=O)n(C2CC(O)C(CO)O2)cc1Br` (configuration not stated) [Bromodeoxyuridine (BrdU)], the relative cell viability falls from 1.354 ± 0.0026 to 1.04 ± 0.082.

`COC(=O)c1ccc2c(c1)NC(=O)/C2=C(\Nc1ccc(N(C)C(=O)CN2CCN(C)CC2)cc1)c1ccccc1` [Nintedanib (BIBF 1120)] and `CN(C)Cc1cccc(N/C(=C2\C(=O)Nc3cc(C(N)=O)ccc32)c2ccccc2)c1` are within error of each other in relative cell viability: 0.761 ± 0.038 for the first, 0.7302 ± 0.0057 for the second.

Compared with `CCS(=O)(=O)Nc1ccc2c(c1)/C(=C(/Nc1ccc(CN3CCCCC3)cc1)c1ccccc1)C(=O)N2` [Hesperadin], `CN1CCN(Cc2ccc(-c3cnc4[nH]cc(-c5ccc6[nH]ccc6c5)c4c3)cc2)CC1` is higher in relative cell viability: 0.112 ± 0.0022 for the first, 0.791 ± 0.033 for the second.

Going from `CC(=O)Nc1ccc(C(=O)Nc2ccccc2N)cc1` [CI994 (Tacedinaline)] to `CC(C)[C@H](C(=O)Nc1ccc(C(=O)NO)cc1)c1ccccc1`, the relative cell viability falls from 1.17 ± 0.1 to 0.138 ± 0.015.

First: CCn1cc(-c2ccnc3[nH]c(-c4cccc(CN(C)C)c4)cc23)c(-c2ccc(NC(=O)N(C)C)cc2)n1
Second: CN(C)C(=O)Nc1cccc(-c2ccc(N(C)C)cc2)c1 [Atglistatin]
The relative cell viability of the first is lower: 0.94 ± 0.099 for the first, 1.37 ± 0.12 for the second.

Compared with `COc1ccccc1-c1cc(Nc2cccc(CS(N)(=O)=O)c2)ncn1`, `C=CC(=O)Nc1ccc2ncnc(Nc3cccc(Br)c3)c2c1` is higher in relative cell viability: 1.11 ± 0.029 for the first, 1.48 ± 0.24 for the second.

`O=C(Nc1cc(C(F)(F)F)ccc1N1CCCCC1)c1ccncc1` and `Cc1ccc(NC(=O)c2ccc(CN3CC[C@H](N(C)C)C3)c(C(F)(F)F)c2)cc1Nc1nccc(-c2cncnc2)n1` [Bafetinib (INNO-406)] are within error of each other in relative cell viability: 1.07 ± 0.016 for the first, 1.13 ± 0.047 for the second.

First: CC(C)n1nc(-c2ccc3oc(N)nc3c2)c2c(N)ncnc21
Second: Cn1cc(-c2ccncc2)c(-c2ccc(OCc3ccc4ccccc4n3)cc2)n1
The relative cell viability of the first is lower: 0.387 ± 0.022 for the first, 1.13 ± 0.025 for the second.

First: CC1(C)CCC[C@]2(C)[C@H]3CC(=O)O[C@]3(C)CC[C@@H]12 [Sclareolide]
Second: CC1(C)CC[C@]2(NC(=O)C(C)(F)F)CC[C@]3(C)[C@H](C(=O)C=C4[C@@]5(C)C=C(C#N)C(=O)C(C)(C)[C@@H]5CC[C@]43C)[C@@H]2C1 [Omaveloxolone (RTA-408)]
The relative cell viability of the first is higher: 0.9838 ± 0.007 for the first, 0.206 ± 0.0087 for the second.

Going from `COc1ccc(-c2nc(N3CCOCC3)c3sc(CN(C)c4ncc(C(=O)NO)cn4)cc3n2)cn1` to `Cc1c(CN2CCN(C(=O)[C@H](C)O)CC2)sc2c(N3CCOCC3)nc(-c3cnc(N)nc3)nc12`, the relative cell viability rises from 0.132 ± 0.013 to 0.546 ± 0.022.

First: CS(=O)(=O)N1CCN(Cc2cc3nc(-c4cccc5[nH]ncc45)nc(N4CCOCC4)c3s2)CC1
Second: CN1CCN(c2ccc3nc(-c4c(N)c5c(F)cccc5[nH]c4=O)[nH]c3c2)CC1 [Dovitinib (TKI-258) Dilactic Acid]
The relative cell viability of the first is higher: 1.17 ± 0.013 for the first, 0.6208 ± 0.0046 for the second.

Going from `Cc1c(Cc2ccc3ccccc3n2)c2cc(F)ccc2n1CC(=O)O` to `Cc1[nH]c2ccccc2c1CCNCc1ccc(/C=C/C(=O)NO)cc1` [Panobinostat (LBH589)], the relative cell viability falls from 1.08 ± 0.055 to 0.12 ± 0.019.

Compared with `CN1C(C(=O)Nc2ccccn2)=C(O)c2sccc2S1(=O)=O` [Tenoxicam], `O=C(Nc1cccc(Cl)c1)c1ccccn1` is lower in relative cell viability: 1 ± 0.051 for the first, 0.9222 ± 0.0036 for the second.

Going from `CN1CCN(c2ccc3nc(-c4c(N)c5c(F)cccc5[nH]c4=O)[nH]c3c2)CC1` [Dovitinib (TKI-258, CHIR-258)] to `COc1cc(N2CCN(C)CC2)ccc1Nc1nccc(-c2cn(C)c3cnccc23)n1`, the relative cell viability rises from 0.85 ± 0.018 to 1.05 ± 0.027.

Going from `CN1CCN(c2ccc3nc(-c4c(N)c5c(F)cccc5[nH]c4=O)[nH]c3c2)CC1` [Dovitinib (TKI258) Lactate] to `Cc1cc(C)c(CNC(=O)c2cc(-c3ccc(N4CCN(C)CC4)nc3)cc3c2c(C)cn3C(C)C)c(=O)[nH]1`, the relative cell viability rises from 0.67 ± 0.011 to 1.078 ± 0.0077.

`Cc1ccc(C(=O)c2cc(O)c(O)c([N+](=O)[O-])c2)cc1` [Tolcapone] and `O=C(/C=C/c1ccc(O)cc1)c1ccc(O)cc1O` [Isoliquiritigenin] are within error of each other in relative cell viability: 1.05 ± 0.076 for the first, 0.904 ± 0.33 for the second.

Compared with `NC(=S)N/N=C/c1ncccc1N` [Triapine], `O=C(NC1CC1)c1cc(-c2cccs2)on1` [Isoxazole 9 (ISX-9)] is lower in relative cell viability: 1.17 ± 0.017 for the first, 1.13 ± 0.015 for the second.

Compared with `COc1cc(Nc2ncc(F)c(Nc3ccc4c(n3)N(COP(=O)(O)O)C(=O)C(C)(C)O4)n2)cc(OC)c1OC` [Fostamatinib (R788)], `CCNC(=O)c1noc(-c2cc(Cl)c(O)cc2O)c1-c1ccc(OC)cc1` is lower in relative cell viability: 0.843 ± 0.025 for the first, 0.15572 ± 2.3e-05 for the second.

First: C/C(=C\c1ccc(C(=O)O)cc1)c1ccc2c(c1)C(C)(C)CCC2(C)C [TTNPB (Arotinoid Acid)]
Second: CC(=O)Nc1ccc(NC(=S)NC(=O)c2ccc(C(C)(C)C)cc2)cc1 [Tenovin-1]
The relative cell viability of the first is higher: 1.11 ± 0.1 for the first, 0.269 ± 0.0096 for the second.

Compared with `CO[C@H]1C[C@@H]2CC[C@@H](C)[C@@](O)(O2)C(=O)C(=O)N2CCCC[C@H]2C(=O)O[C@H]([C@H](C)C[C@@H]2CC[C@@H](OP(C)(C)=O)[C@H](OC)C2)CC(=O)[C@H](C)/C=C(\C)[C@@H](O)[C@@H](OC)C(=O)[C@H](C)C[C@H](C)/C=C/C=C/C=C/1C` [Ridaforolimus (Deforolimus, MK-8669)], `CC[C@@H](C)Nc1cc(C(=O)N[C@H]2C[C@H]3CC[C@@H](C2)N3c2ccc(C(=O)C3CC3)cn2)c(C)cc1C(N)=O` is lower in relative cell viability: 1.07 ± 0.074 for the first, 0.213 ± 0.014 for the second.

Compared with `CC1=CC(=O)c2ccccc2C1=O` [Menadione], `CC(C)(C)C(=O)Nc1ccc2c(c1)C(=O)C(=O)c1ccccc1-2` is lower in relative cell viability: 0.9362 ± 0.0074 for the first, 0.0728 ± 0.012 for the second.

`CC(=O)Nc1ccccc1` [Acetanilide] and `O=C(Nc1ccccc1)c1ccccc1O` [Salicylanilide] are within error of each other in relative cell viability: 1.17 ± 0.044 for the first, 1.147 ± 0.0051 for the second.

First: NC(=O)CCCSc1nc(N)nc(-c2c(Cl)cc3c4c(cccc24)COC3)n1
Second: CNc1cc(-c2cccc(Cl)c2Cl)nc(N)n1
The relative cell viability of the first is lower: 0.19 ± 0.026 for the first, 1.1 ± 0.021 for the second.

`Cc1[nH]c2ccccc2c1CCNC(=O)c1cccs1` and `COc1ccc2cccc(CCNC(C)=O)c2c1` [Agomelatine] are within error of each other in relative cell viability: 1.19 ± 0.067 for the first, 1.1 ± 0.097 for the second.

Compared with `O=C(/C=C/c1cccc(S(=O)(=O)Nc2ccccc2)c1)NO` [Belinostat (PXD101)], `CN(C)Cc1ccc(S(=O)(=O)n2ccc(/C=C/C(=O)NO)c2)cc1` [Resminostat] is higher in relative cell viability: 0.216 ± 0.019 for the first, 0.781 ± 0.029 for the second.

Going from `O=C(Nc1cc(C(F)(F)F)cc(C(F)(F)F)c1)c1cc(Cl)ccc1O` to `CC(ONC(=O)c1cc(C(F)(F)F)cc(C(F)(F)F)c1)C(=O)Nc1ccc(Cl)cc1` (configuration not stated), the relative cell viability rises from 0.0996 ± 0.0025 to 1.02 ± 0.094.

Going from `CCNC(=O)c1noc(-c2cc(C(C)C)c(O)cc2O)c1-c1ccc(CN2CCOCC2)cc1` to `CCNC(=O)c1[nH]nc(-c2cc(Cl)c(O)cc2O)c1-c1ccc(OC)cc1`, the relative cell viability rises from 0.176 ± 0.04 to 0.348 ± 0.025.

Going from `CC(=O)N1CCN(CCOc2ccc(C3CCN(C4=Nn5c(nnc5C(F)(F)F)CC4)CC3)cc2)CC1` to `Cn1cc(CNCC2CCN(c3ncc(C(=O)NO)cn3)CC2)c2ccccc21`, the relative cell viability falls from 1.3 ± 0.037 to 0.163 ± 0.029.

Compared with `Cc1[nH]nc2ccc(-c3cncc(OC[C@@H](N)Cc4ccccc4)c3)cc12`, `CC(C)(Cc1ccc2ccccc2c1)NC[C@@H](O)COc1cccc(Cl)c1C#N` is higher in relative cell viability: 0.123 ± 0.0016 for the first, 1.09 ± 0.051 for the second.

Compared with `Cn1nc(C(C)(C)C)cc1C(=O)N[C@@H](Cc1cccc(Cl)c1)C(=O)NCC#N` [Cathepsin Inhibitor 1], `CNC(=O)[C@H](Cc1c[nH]c2ccccc12)NC(=O)[C@@H](CC(=O)NO)CC(C)C` [Ilomastat (GM6001, Galardin)] is lower in relative cell viability: 1.151 ± 0.011 for the first, 1.05 ± 0.021 for the second.

First: O=C(O)C(S)=Cc1c[nH]c2ccc(F)cc12
Second: O=C(O)Cn1nnc(-c2cc(N3CCC(Oc4cc(F)ccc4Br)CC3)no2)n1
The relative cell viability of the first is higher: 1.27 ± 0.013 for the first, 1.05 ± 0.024 for the second.

`O=[N+]([O-])c1cn2c(n1)OC[C@@H](OCc1ccc(OC(F)(F)F)cc1)C2` and `O=C(NCC1(c2nc(-c3ccccc3)cs2)CCOCC1)c1cccc(-c2noc(C(F)(F)F)n2)c1` are within error of each other in relative cell viability: 1.05 ± 0.064 for the first, 1.1 ± 0.12 for the second.

First: COC(=O)CC[C@H](NC(=O)[C@H](CC(=O)OC)NC(=O)OCc1ccccc1)C(=O)N[C@H](C(=O)N[C@@H](CC(=O)OC)C(=O)CF)C(C)C
Second: CCCN1CCCC[C@H]1C(=O)Nc1c(C)cccc1C [Ropivacaine HCl]
The relative cell viability of the first is higher: 1.25 ± 0.12 for the first, 1.02 ± 0.075 for the second.

First: Clc1ccc(NN=C(c2ccccc2)c2ccccn2)nc1
Second: COc1ccc(CCc2nc3cc(-c4c(C)noc4C)ccc3n2C[C@H](C)N2CCOCC2)cc1Cl
The relative cell viability of the first is lower: 0.0829 ± 0.0081 for the first, 0.925 ± 0.092 for the second.

`CC(C)(C)c1cc(/C=C(\C#N)C(N)=S)cc(C(C)(C)C)c1O` [Tyrphostin AG 879] gave a relative cell viability of 1.04 ± 0.053.

`COc1cc(Br)c(Nc2nc(-c3c(C)nc4ncccn34)cs2)c(Br)c1` was tested, and the relative cell viability was 0.601 and 0.575.
